Screening results from PubChem BioAssay.
A selection: hits, their analogues and other compounds. The true share with any hit is near 10%.
KB-3-1 cytotox – KB-3-1 parental cell cytotoxicity; KB-3-1 viability, CellTiter-Glo ATP luminescence, 72 h; Potency, µM (doses to about 46.1 µM), most hits filed as cytotoxic; actives 1.4% (n = 400,000); AID 1347075; further: on the % scale 0 is the no-effect control and ±100 the full control effect; nearly all actives have a fitted effect of over 60% in size
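72 h, 37 °C compound treatment of KB-3-1 parental cells; CellTiter-Glo added, 10 min, luminescence read. Data corrected against DMSO-only plates and normalized before curve fitting.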
RORg inh – blocks mouse ROR gamma transcriptional activity; P51450; actives 5.4% (n = 310,000); Drosophila S2 Gal4-RORgamma UAS-luciferase reporter, 20 h; Potency, µM (highest dose often 53.6 µM), inactives show at the highest dose activity change, negative = inhibition, hits mostly inhibitors; further: on the % scale 0 is the no-effect control and ±100 the full control effect; nearly all actives have a fitted effect of over 60% in size
Target sequence (P51450 whole entry, looked up, the tested form may be a part): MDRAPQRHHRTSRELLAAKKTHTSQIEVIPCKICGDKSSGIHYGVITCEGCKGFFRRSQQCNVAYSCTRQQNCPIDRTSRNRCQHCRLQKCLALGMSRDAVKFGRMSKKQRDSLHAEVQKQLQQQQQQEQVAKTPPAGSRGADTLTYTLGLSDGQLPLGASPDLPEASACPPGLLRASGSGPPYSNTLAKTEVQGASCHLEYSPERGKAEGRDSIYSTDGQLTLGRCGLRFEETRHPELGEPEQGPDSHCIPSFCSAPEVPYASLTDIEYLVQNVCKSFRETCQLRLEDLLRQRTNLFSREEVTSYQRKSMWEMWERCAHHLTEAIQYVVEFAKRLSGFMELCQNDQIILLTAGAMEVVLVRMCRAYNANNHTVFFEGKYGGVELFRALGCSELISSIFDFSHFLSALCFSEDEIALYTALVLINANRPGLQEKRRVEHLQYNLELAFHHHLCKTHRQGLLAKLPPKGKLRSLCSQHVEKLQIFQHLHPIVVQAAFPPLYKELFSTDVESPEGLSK
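Using a luciferase readout, inhibitors were identified by reduced reporter activity in Drosophila cells coexpressing a copper-inducible Gal4–ROR gamma fusion and UAS-driven Photinus luciferase, incubated 20 hr after 700 uM copper sulfate.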
KB-V1 cytotox – KB-V1 MDR subline cytotoxicity | AID 1347076 | actives 3.4% (n = 400,000) | KB-V1 MDR cells viability, CellTiter-Glo, 72 h | Potency, µM (doses to about 46.1 µM), actives largely listed as cytotoxic; further: on the % scale 0 is the no-effect control and ±100 the full control effect; nearly all actives have a fitted effect of over 60% in size
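KB-V1, DMEM (no phenol red) + 10% FBS; cpd pin-transferred, titration series; 72 h, 37 degrees C; CellTiter-Glo, luminescence. Data normalized, curve-fit.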
SW480 rerep – inducers of DNA re-replication in SW480 colon cancer cells | SW480 DNA re-replication, Hoechst DNA content imaging, 48 h | actives 1.8% (n = 340,000) | Potency, µM (top dose mostly 46.1 µM), inactives show at the top dose re-replication activation, usual class: activators; further: % of control where 0% means no effect; nearly all actives have a fitted effect of over 55% in size
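Compounds, transferred as 23 nL by pin tool, were incubated with cells for 48 hr; DNA content per nucleus was then quantified by Hoechst staining and fluorescence plate imaging.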
VP16 counter – counter-screen for ROR gamma inhibitors: Gal4-VP16 reporter | Drosophila S2 Gal4-VP16 UAS-luciferase, luminescence, 20 h | Potency, µM (top dose mostly 53.6 µM), for inactives: at the top dose activity, negative = inhibition, actives largely listed as inhibitors | actives 3.5% (n = 310,000);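 further: Gal4-VP16 expression switched on by copper sulfate through the metallothionein promoter; on the % scale 0 is the no-effect control and ±100 the full control effect; nearly all actives have a fitted effect of over 50% in size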
MCF10A rerep – inducers of DNA re-replication in MCF 10A breast cells | MCF 10A DNA re-replication, Hoechst nuclear intensity, 48 h | Potency, µM (series often up to 46.1 µM), for inactives: at the top dose activity, positive = re-replication, most hits filed as activators | actives 2.9% (n = 350,000); further: % of control where 0% means no effect; nearly all actives have a fitted effect of over 50% in size
* marks the source's active call; other numbers are inactive results; [ ] = another dose, or the depositor's remark. The call rests on the fitted dose curve; in most records, active means well fitted curve in the direction sought with a large enough effect; inconclusive means small, poorly fitted or top-dose-only effect, or another doubt; inactive means no such curve, though single readings can be large; an effect the other way counts as inactive or inconclusive. Potency means the concentration at half of the fitted maximal effect.

CC1=CC[C@@]2(CO)COC(c3ccccc3O)C1C2 (some centres undefined) was read as RORg inh 0.0% and VP16 counter -3.7%.
Screening COc1ccc(OC)c(CNc2ncc(-c3ccc(Cl)cc3)n2C)c1 returned KB-3-1 cytotox inactive and KB-V1 cytotox inactive.
For COc1ccccc1N/C(N)=N/c1nc(CSc2ccc(C)cc2)cc(=O)[nH]1 the results were KB-3-1 cytotox inactive, RORg inh -31.9%, KB-V1 cytotox inactive, SW480 rerep 0.2%[9.22 µM], VP16 counter 7.94µM* and MCF10A rerep -1.6%.
For C=CCN1C(=O)S/C(=C/c2ccc(Sc3nc4ccccc4[nH]3)o2)C1=O the results were KB-3-1 cytotox inconclusive, RORg inh 28.4%[10 µM], KB-V1 cytotox 3.66µM*, SW480 rerep 21.9%, VP16 counter inconclusive and MCF10A rerep inconclusive.
`CN1CCN(CCCNC(=O)c2cn(C)c3ccc(S(=O)(=O)N(C)C)cc3c2=O)CC1` gave KB-3-1 cytotox inactive, RORg inh 8.4%, KB-V1 cytotox inactive, SW480 rerep -6.1%, VP16 counter 8.5% and MCF10A rerep 3.1%.
For O=C(Nc1nonc1NC(=O)c1cccs1)c1cccs1 the results were KB-3-1 cytotox inconclusive, RORg inh 6.2%, KB-V1 cytotox 10.3µM*, SW480 rerep -2.7%, VP16 counter -0.5% and MCF10A rerep 2.6%[9.22 µM].
`O=C(CN1CCCN(Cc2ccccc2Cl)S1(=O)=O)Nc1ccc2c(c1)OCCO2` gave KB-3-1 cytotox inactive and KB-V1 cytotox inactive.
Screening O=C(N/N=C/c1ccc([N+](=O)[O-])o1)c1ccc2c(c1)OCO2 returned KB-3-1 cytotox inconclusive, RORg inh 4.47µM*, KB-V1 cytotox inconclusive, SW480 rerep inconclusive, VP16 counter 10µM* and MCF10A rerep 27.0%.
CCc1ccc(O)c(C(=O)c2cnc3cc(-c4ccc(C)cc4)nn3c2)c1 was read as KB-3-1 cytotox inactive and KB-V1 cytotox inactive.
CCN(CC)c1ccc(NC(=O)c2cnc3ccccn3c2=O)c(C)c1 was read as KB-3-1 cytotox inactive, RORg inh 18.3%, KB-V1 cytotox 3.66µM*, SW480 rerep 3.2%, VP16 counter -1.7% and MCF10A rerep inconclusive.
For Oc1c(C(c2ccccc2)N2CCN(Cc3ccccc3)CC2)sc2ncnn12 (centres undefined) the results were KB-3-1 cytotox inactive, RORg inh 7.9%, KB-V1 cytotox inactive, SW480 rerep 18.6%, VP16 counter 4.8% and MCF10A rerep 10.6%.
For CC1(C(=O)Nc2cccc3cccnc23)CCN1Cc1ccc(-c2ccccc2)o1 (centres undefined) the results were KB-3-1 cytotox inactive and KB-V1 cytotox inactive.
Screening Cn1c(-c2ccccc2)c(/C=N/NC(=O)c2cccnc2)c2ccccc21 returned KB-3-1 cytotox inconclusive, RORg inh inconclusive, KB-V1 cytotox inactive, SW480 rerep inconclusive, VP16 counter 2.8% and MCF10A rerep inconclusive.
Screening c1ccc(CCNc2ccc3ncc(-c4cccc5ccccc45)n3n2)nc1 returned KB-3-1 cytotox inactive and KB-V1 cytotox 13µM*.
For CCOC(=O)C1CCCN(C2=NC(=O)/C(=C/c3ccc(OC)c(OC)c3)S2)C1 (centres undefined) the results were KB-3-1 cytotox inactive, RORg inh 10.2%, KB-V1 cytotox inactive, SW480 rerep 4.5%, VP16 counter 2.4% and MCF10A rerep -1.6%.
`CN(C)CCN=Cc1c(O)n(-c2ccc(S(=O)(=O)N3CCOCC3)cc2)c(=O)c2ccccc12` gave KB-3-1 cytotox inactive, KB-V1 cytotox inactive, SW480 rerep 18.4µM* and MCF10A rerep -27.6%.
Screening CNC(=O)/C(C#N)=C1\SC(Cc2ccc(F)cc2)C(=O)N1c1ccccc1C (centres undefined) returned KB-3-1 cytotox inactive, RORg inh 18.4%, KB-V1 cytotox inactive, SW480 rerep 14.1%, VP16 counter -3.5% and MCF10A rerep 18.5%.
`CCOC(=O)c1c2c3c(cccc3n(C)c1=O)C(=O)c1ccccc1-2` gave KB-3-1 cytotox inconclusive, RORg inh -17.5%, KB-V1 cytotox 20.6µM*, SW480 rerep 0.2%, VP16 counter -15.0% and MCF10A rerep 22.7%.
For CCNC(=O)CC1C(=O)N(c2cccc(OC)c2)C(=O)N1Cc1ccc(OC)c(OC)c1 (centres undefined) the results were KB-3-1 cytotox inactive and KB-V1 cytotox inactive.
CSc1ccc(/C=N/NC(=O)c2sccc2C)cc1 was read as KB-3-1 cytotox inactive, RORg inh 8.91µM*, KB-V1 cytotox inconclusive, SW480 rerep -2.3%, VP16 counter inconclusive and MCF10A rerep 12.1%.
`COc1ccccc1C(=O)NCCC(=O)Nc1ncccc1C` gave KB-3-1 cytotox inactive, RORg inh 5.62µM*, KB-V1 cytotox inactive, SW480 rerep -1.7%, VP16 counter 8.91µM* and MCF10A rerep -0.3%.
`N#Cc1ccc(NC(=O)COCc2cc(-c3ccco3)on2)cc1` gave KB-3-1 cytotox inactive and KB-V1 cytotox inactive.
Screening COc1ccc(OCc2ccc(/C=N\NC(=O)c3sccc3C)o2)cc1 returned KB-3-1 cytotox inactive, RORg inh 11.2µM*, KB-V1 cytotox inactive, SW480 rerep -1.0%, VP16 counter inconclusive and MCF10A rerep 0.7%.
Screening COc1cccc(/C=C2\CCc3ccccc3C2=O)c1 returned KB-3-1 cytotox inactive, RORg inh 11.2µM*, KB-V1 cytotox inactive, SW480 rerep -0.2%, VP16 counter 11.2µM* and MCF10A rerep -2.5%.
Screening O=C(c1ccccn1)N(Cc1ccco1)C1(C(=O)Nc2ccc(Br)cc2)CCCCC1 returned KB-3-1 cytotox inactive and KB-V1 cytotox inactive.
For CCOC(=O)N1CCN(C(=O)CCCn2c(=S)[nH]c3ccsc3c2=O)CC1 the results were KB-3-1 cytotox inconclusive, RORg inh -24.2%, KB-V1 cytotox inactive, SW480 rerep 6.8%, VP16 counter -7.7% and MCF10A rerep -7.9%.
